# Test results: PubChem BioAssay
# Calls of active or inactive are those of the source.
# Key:
# [1] = system: Wnt5a (protein binding on small-molecule microarray); assay: small molecules binding Wnt5a protein – biophysical, small-molecule microarray, 635/667 nm fluorescence, primary screen (AID 1142); details: 635 nm fluorescence, higher = more signal;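 further: fluorescence read at 667 nm with signal to noise per printed feature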
# [2] = ATP-based viability of Huh7 replicon cells – cell-based, CellTiter-Glo luminescence, basal, 48 h, cytotoxicity control for HCV replication inhibitor project, primary screen (AID 1143); details: higher = more signal, called active from +8 up or from −8 down;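 further: Huh7 hepatoma cells carrying a hepatitis C replication reporter with no stimulus; test concentration not given here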
# [3] = basal CRE-LacZ reporter activity in PC12 – cell-based, unstimulated, primary screen (AID 1145); details: no forskolin, luminescence, 4.5 h, higher = more signal, called active from +8 up or from −8 down
# [4] = forskolin-driven CRE-LacZ activity in PC12 – cell-based, CRE-LacZ reporter, forskolin-stimulated, primary screen (AID 1146); details: luminescence, 4.5 h, higher = more signal, called active from +8 up or from −8 down;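 further: PC12 cells with 6xCRE LacZ reporter stimulated by forskolin 10 µM; beta-galactosidase reporter signal reflecting CREB driven transcription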
# [5] = biological target: Streptavidin (Streptomyces avidinii) (UniProt P22629); assay: compounds binding control protein streptavidin – biophysical, small-molecule microarray, 635/667 nm fluorescence, artefact control for SMM compound annotation, primary screen (AID 1147); details: higher = more signal;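 further: signal reflects streptavidin binding to arrayed compounds as a control protein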
# [6] = probe aInhba binding on compound microarray – biochemical, small-molecule microarray, 635/667 nm fluorescence, primary screen (AID 1148); details: higher = more signal;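 further: score merges 667nm spot fluorescence with signal-to-noise for antibody binding to printed compounds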
# [7] = biological target: Torsin-1A (Homo sapiens) (UniProt O14656); assay: TOR1A wild-type binding on microarray – cell lysate, small-molecule microarray, lysate, 635/667 nm, primary screen (AID 1149); details: COS7 hTOR1A-WT lysate, 635 nm fluorescence, higher = more signal
# [8] = biological target: Torsin-1A (Homo sapiens) (UniProt O14656); assay: torsin A mutant lysate binding on microarrays – cell lysate, small-molecule microarray, COS7 lysate, 635/667 nm fluorescence, primary screen (AID 1150); details: COS7 hTOR1A mutant lysate, 635 nm fluorescence, higher = more signal;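 further: score pools 667 nm emission and signal to noise measuring lysate protein binding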
# [9] = system: Sonic hedgehog protein (Shh); assay: Sonic hedgehog microarray binding compounds – biochemical, small-molecule microarray, 635/667 nm fluorescence, primary screen (AID 1151); details: 635 nm fluorescence, higher = more signal;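 further: Shh protein binding to compounds spotted on small-molecule microarray slides; score combines spot fluorescence intensity with signal-to-noise across triplicate slides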
# [10] = optical density shifts of acrAB sulA E. coli – strain DRC41, OD650, 48 h, E. coli filamentation inducer project, primary screen (AID 1152); details: higher = more signal, called active from +8 up or from −8 down;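 further: E. coli MC1000 strain DRC41 lacking acrAB efflux pump and sulA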
# [11] = probe aLefty1 binding on compound microarray – biochemical, small-molecule microarray, 635/667 nm fluorescence, primary screen (AID 1153); details: higher = more signal;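 further: score merges spot fluorescence with signal-to-noise ratio from the scanned slide images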
# [12] = plasmodial surface anion channel blockers, osmotic lysis – cell-based, P. falciparum Indochina, OD700, 1 h, primary screen (AID 1154); details: P. falciparum Indochina infected RBC osmotic lysis, higher = more signal, called active from +8 up or from −8 down
# [13] = plasmodial surface anion channel blockers, osmotic lysis – cell-based, P. falciparum Indochina, OD700, 2 h, primary screen (AID 1155);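 further: lysis reports solute entry through the parasite surface anion channel PSAC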; details: P. falciparum Indochina infected erythrocytes, higher = more signal, called active from +8 up or from −8 down
# [14] = changes in parasitized red cell lysis, either direction – P. falciparum Indochina, OD700, 3 h, PSAC antagonist project, primary screen (AID 1156); details: P. falciparum-infected erythrocytes, osmotic lysis, higher = more signal, called active from +8 up or from −8 down
# [15] = plasmodial surface anion channel blockers, osmotic lysis – cell-based, P. falciparum Indochina, OD700, 18 h, primary screen (AID 1157); details: P. falciparum Indochina infected erythrocytes, osmotic lysis OD700, 18 h; higher = more signal, called active from +8 up or from −8 down
# [16] = S6 kinase pathway phospho-S6 level changes – cell-based, A549, cytoblot, luminescence, serum-stimulated, primary screen (AID 1158); details: 5 h, higher = more signal;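 further: serum-stimulated A549 lung adenocarcinoma cells; signal is phosphorylated S6 detected by cytoblot immunostaining with HRP secondary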
# [17] = biological target: NADPH oxidase 2 (Homo sapiens) (UniProt P04839); assay: compounds shifting NOX2 Amplex Red fluorescence – cell-based, HEK293-NOX2, PMA-stimulated, NOX inhibitor project, primary screen (AID 1159); details: 45 min, higher = more signal, called active from +8 up or from −8 down; further: test concentration not given here
# [18] = biological target: NADPH oxidase 4 (Homo sapiens) (UniProt Q9NPH5); assay: compounds shifting NOX4 Amplex Red fluorescence – cell-based, HEK293-NOX4, tetracycline-induced, NOX inhibitor project, primary screen (AID 1160); details: HEK293-NOX4, Amplex Red H2O2 fluorescence, 45 min; higher = more signal, called active from +8 up or from −8 down
# [19] = biological target: NADPH oxidase 5 (Homo sapiens) (UniProt Q96PH1); assay: compounds shifting NOX5 Amplex Red fluorescence – cell-based, HEK293-NOX5, NOX inhibitor project, primary screen (AID 1161); details: HEK293-NOX5, ionomycin, 45 min, higher = more signal
# [20] = compound effects on lung adenocarcinoma cell viability – A549, calcein-AM fluorescence, 48 h, basal, profiling panel (AID 1162); details: higher = more signal; further: test concentration not given here
# Torsin-1A (Homo sapiens), sequence (O14656 whole entry, looked up): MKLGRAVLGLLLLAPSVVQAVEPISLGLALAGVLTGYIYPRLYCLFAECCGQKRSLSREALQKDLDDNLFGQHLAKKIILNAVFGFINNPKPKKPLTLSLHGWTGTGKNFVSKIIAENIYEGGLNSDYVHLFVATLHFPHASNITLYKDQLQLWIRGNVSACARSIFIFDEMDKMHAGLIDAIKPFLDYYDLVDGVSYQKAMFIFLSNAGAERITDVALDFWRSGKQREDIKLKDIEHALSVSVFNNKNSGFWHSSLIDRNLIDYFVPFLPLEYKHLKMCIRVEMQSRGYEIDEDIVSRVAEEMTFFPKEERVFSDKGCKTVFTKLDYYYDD
# Streptavidin (Streptomyces avidinii), sequence (P22629 whole entry, looked up): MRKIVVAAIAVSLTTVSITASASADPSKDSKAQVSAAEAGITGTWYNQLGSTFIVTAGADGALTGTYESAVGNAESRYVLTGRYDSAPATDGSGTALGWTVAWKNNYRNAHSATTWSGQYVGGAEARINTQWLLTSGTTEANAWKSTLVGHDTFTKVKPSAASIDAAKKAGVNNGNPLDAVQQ
# NADPH oxidase 4 (Homo sapiens), sequence (Q9NPH5 whole entry, looked up): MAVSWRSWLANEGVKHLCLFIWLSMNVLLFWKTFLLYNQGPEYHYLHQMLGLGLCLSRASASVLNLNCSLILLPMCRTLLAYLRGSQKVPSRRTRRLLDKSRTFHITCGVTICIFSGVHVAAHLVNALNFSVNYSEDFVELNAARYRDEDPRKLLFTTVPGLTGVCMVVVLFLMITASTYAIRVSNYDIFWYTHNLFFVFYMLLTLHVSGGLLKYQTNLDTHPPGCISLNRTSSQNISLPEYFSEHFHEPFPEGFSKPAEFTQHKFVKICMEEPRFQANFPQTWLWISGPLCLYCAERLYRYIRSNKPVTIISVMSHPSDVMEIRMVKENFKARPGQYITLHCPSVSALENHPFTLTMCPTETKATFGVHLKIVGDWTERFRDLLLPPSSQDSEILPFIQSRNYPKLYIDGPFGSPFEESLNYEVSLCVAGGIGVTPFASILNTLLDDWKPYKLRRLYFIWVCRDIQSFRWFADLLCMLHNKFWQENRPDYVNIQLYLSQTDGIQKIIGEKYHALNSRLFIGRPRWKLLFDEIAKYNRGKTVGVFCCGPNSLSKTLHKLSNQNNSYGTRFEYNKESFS
# NADPH oxidase 2 (Homo sapiens), sequence (P04839 whole entry, looked up): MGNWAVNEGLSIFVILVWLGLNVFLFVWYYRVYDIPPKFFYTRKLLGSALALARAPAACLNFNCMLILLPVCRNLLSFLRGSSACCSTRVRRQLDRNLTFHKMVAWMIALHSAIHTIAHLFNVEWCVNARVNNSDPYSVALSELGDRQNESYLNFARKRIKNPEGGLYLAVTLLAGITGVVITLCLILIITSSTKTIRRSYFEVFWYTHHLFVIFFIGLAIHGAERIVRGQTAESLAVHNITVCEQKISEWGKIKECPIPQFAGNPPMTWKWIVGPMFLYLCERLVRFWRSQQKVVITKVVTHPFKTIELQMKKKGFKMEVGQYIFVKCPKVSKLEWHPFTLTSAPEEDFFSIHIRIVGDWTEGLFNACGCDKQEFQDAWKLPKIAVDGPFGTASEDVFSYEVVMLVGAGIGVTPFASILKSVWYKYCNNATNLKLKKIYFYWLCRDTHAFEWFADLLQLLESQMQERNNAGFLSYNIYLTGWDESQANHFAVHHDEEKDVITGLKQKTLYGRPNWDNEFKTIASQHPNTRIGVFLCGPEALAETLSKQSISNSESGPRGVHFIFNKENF
# NADPH oxidase 5 (Homo sapiens), sequence (Q96PH1 whole entry, looked up): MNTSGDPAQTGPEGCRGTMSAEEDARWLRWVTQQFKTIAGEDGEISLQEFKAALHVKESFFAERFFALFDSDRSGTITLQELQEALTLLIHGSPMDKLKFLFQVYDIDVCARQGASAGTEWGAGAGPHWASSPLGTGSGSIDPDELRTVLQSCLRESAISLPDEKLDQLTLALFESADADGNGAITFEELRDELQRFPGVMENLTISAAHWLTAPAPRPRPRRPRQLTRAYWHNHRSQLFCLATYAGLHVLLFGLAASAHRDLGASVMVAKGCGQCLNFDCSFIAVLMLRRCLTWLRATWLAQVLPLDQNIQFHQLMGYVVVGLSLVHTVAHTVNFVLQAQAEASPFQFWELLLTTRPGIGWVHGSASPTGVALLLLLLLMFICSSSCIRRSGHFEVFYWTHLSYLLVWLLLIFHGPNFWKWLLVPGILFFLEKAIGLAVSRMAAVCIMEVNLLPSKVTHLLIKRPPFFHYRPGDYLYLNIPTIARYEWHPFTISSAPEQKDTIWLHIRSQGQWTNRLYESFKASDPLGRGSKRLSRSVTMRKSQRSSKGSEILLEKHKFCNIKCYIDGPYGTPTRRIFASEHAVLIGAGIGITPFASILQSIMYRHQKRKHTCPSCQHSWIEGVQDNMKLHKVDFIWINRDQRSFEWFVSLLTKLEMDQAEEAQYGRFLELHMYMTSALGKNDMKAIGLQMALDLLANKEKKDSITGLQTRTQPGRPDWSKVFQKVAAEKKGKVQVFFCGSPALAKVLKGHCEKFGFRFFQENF
Structure (SMILES),composite z-score [1],z-score [2],z-score [3],z-score [4],composite z-score [5],composite z-score [6],composite z-score [7],composite z-score [8],composite z-score [9],z-score [10],composite z-score [11],z-score [12],z-score [13],z-score [14],z-score [15],z-score [16],z-score [17],z-score [18],z-score [19],z-score [20]
CC(=O)OC(C/C=C\B1OC(C)(C)C(C)(C)O1)c1ccccc1 (stereo not given),-0.115,-3.4 (inactive),3.04 (inactive),-2.27 (inactive),-0.748,-0.284,-0.611,0.301,-0.236,-2.2 (inactive),-0.147,0.344 (inactive),-0.832 (inactive),-0.628 (inactive),-1.04 (inactive),3.07,-0.889 (inactive),0.478 (inactive),-2.94,2.43
CC(C)(C)OC(=O)CC[C@@]1(C(=O)NCc2ccccc2)N=C(c2ccc(OCCCO)cc2)O[C@@H]1c1ccccc1CN=[N+]=[N-],1.14,-5.23 (inactive),1.46 (inactive),-1.42 (inactive),1.17,0.156,0.807,0.312,0.285,2.4 (inactive),-0.14,26.3 (active),16.7 (active),-0.187 (inactive),0.712 (inactive),2.07,-0.046 (inactive),-0.0643 (inactive),-1.35,1.09
C=CCC(OC(C)=O)[C@@H]1[C@@H](N(Cc2cc3ccccc3o2)C(=O)c2ccc(-c3ccccc3)cc2)c2cc(OCCCO)ccc2N1C(=O)c1ccc(-c2ccccc2)cc1 (stereo not given in full),0.0258,0.267 (inactive),0.6 (inactive),-0.625 (inactive),-0.0123,0.0497,-0.347,0.244,0.224,2.06 (inactive),0.0038,-0.0828 (inactive),0.179 (inactive),-0.0582 (inactive),-0.0337 (inactive),0.436,0.989 (inactive),-1.13 (inactive),0.786,0.0525
COCCOC(=O)N1C(=O)[C@@]2(c3cc(C#CC4(O)CCCCCC4)ccc31)[C@H](C(=O)NC[C@H](O)c1ccccc1)[C@H]1C(=O)O[C@H](c3ccccc3)[C@H](c3ccccc3)N1[C@@H]2c1ccccc1OCCO,0.393,-5.32 (inactive),-0.203 (inactive),-0.464 (inactive),0.637,0.0393,0.821,0.709,1.9,1.5 (inactive),0.223,2.13 (inactive),1.55 (inactive),-0.535 (inactive),0.922 (inactive),0.632,1.82 (inactive),-0.729 (inactive),0.85,0.463
COCCOC(=O)N1C(=O)[C@@]2(c3cc(C#CC4(O)CCCCCC4)ccc31)[C@H](c1ccc(O)cc1)N1[C@H](c3ccccc3)[C@H](c3ccccc3)OC(=O)[C@H]1[C@@H]2C(N)=O,0.496,-2.03 (inactive),-0.168 (inactive),-0.304 (inactive),0.629,0.101,0.0241,0.497,1.22,1.91 (inactive),0.181,1.14 (inactive),-1.24 (inactive),-1.54 (inactive),-2.13 (inactive),0.736,1.97 (inactive),0.751 (inactive),1.29,0.0692
CC(C)C[C@@H]1NC(=O)[C@H]2C[C@@H](C(=O)NCCCC[N+](C)(C)C)[C@@H](c3cccc(OCCO)c3)N2C1=O,0.223,-1.01 (inactive),-0.26 (inactive),-1.21 (inactive),-0.429,-0.1,2.05,0.629,2.03,0.512 (inactive),-0.243,2.25 (inactive),-1.73 (inactive),-2.51 (inactive),-2.05 (inactive),0.251,-1.8 (inactive),-0.815 (inactive),-1.49,1.01
C=CCC1(CC=C)C[C@H]2CO[C@H](c3ccc(OC)cc3)N2C1=O,-0.125,-0.15 (inactive),1.73 (inactive),-0.473 (inactive),-0.147,-0.105,0.483,0.862,0.707,2.03 (inactive),-0.0654,-0.214 (inactive),0.573 (inactive),-0.123 (inactive),0.503 (inactive),0.0446,0.992 (inactive),0.181 (inactive),-0.0682,1.12
Cc1ccc(S[C@]2(C(=O)NCCN3CCOCC3)CC(=O)N(Cc3cc(C(F)(F)F)cc(C(F)(F)F)c3)[C@@H]2c2ccc(CO)cc2)cc1,0.322,-2.39 (inactive),-0.464 (inactive),-1.7 (inactive),-0.721,-0.0371,-0.847,-0.521,-0.105,2.85 (inactive),-0.0576,1.69 (inactive),-0.152 (inactive),-0.468 (inactive),-1.39 (inactive),2.65,0.538 (inactive),0.706 (inactive),0.754,0.422
CN(C)CCCC[C@@H]1NC(=O)[C@@H]2C[C@H](C(=O)NCCCCCNC(=O)CS)[C@H](c3cccc(OCCO)c3)N2C1=O,0.21,-5.23 (inactive),-0.39 (inactive),-1.49 (inactive),0.07,0.0869,0.672,0.408,2.01,1.97 (inactive),0.2,2.86 (inactive),0.159 (inactive),-2.96 (inactive),-0.778 (inactive),2.45,-0.143 (inactive),0.366 (inactive),2.19,-0.459
C=CCN1C(=O)[C@@]2(O[C@@H](CCO)[C@H]([Si](C)(C)c3ccc(OC)cc3)[C@H]2C)c2cc(N(C=O)c3ccccc3)ccc21,0.125,-7.99 (inactive),16.9 (active),-4.02 (inactive),-0.387,-0.0044,0.0589,0.0237,0.207,1.55 (inactive),-0.16,24 (active),7.57 (inactive),-0.599 (inactive),0.279 (inactive),0.183,-0.477 (inactive),0.638 (inactive),-0.174,-3.16
COCCCNC(=O)[C@@]1(Cc2ccccc2)N=C(c2ccc(OCCCO)cc2)O[C@H]1c1ccccc1N=[N+]=[N-],0.834,-4.48 (inactive),1.74 (inactive),-1.74 (inactive),0.356,0.49,0.544,0.449,0.475,1.78 (inactive),0.826,29.6 (active),27.1 (active),3.66 (inactive),1.92 (inactive),0.98,-0.14 (inactive),0.523 (inactive),-1.57,-0.622
CO[C@H]1O[C@H](CO)[C@@H](OC(=O)Nc2ccccc2)[C@H](OC(=O)Nc2ccccc2-c2ccccc2)[C@H]1OC(=O)Nc1ccccc1-c1ccccc1,0.289,-5.87 (inactive),1.56 (inactive),0.028 (inactive),0.787,-0.0506,0.56,0.679,0.877,0.663 (inactive),0.302,3.27 (inactive),-0.843 (inactive),-1.21 (inactive),-1.81 (inactive),0.668,-6.45 (inactive),-0.665 (inactive),-1.43,-4.11
COc1ccc(C#Cc2ccc3c(c2)[C@]2(C(=O)N3)[C@H](c3ccc(O)cc3)N3[C@H](c4ccccc4)[C@H](c4ccccc4)OC(=O)[C@H]3[C@@H]2C(N)=O)cc1,0.295,-5.1 (inactive),0.209 (inactive),-0.532 (inactive),-0.881,-0.153,0.255,-0.0088,-0.301,1.63 (inactive),-0.147,2.89 (inactive),1.58 (inactive),0.672 (inactive),1.23 (inactive),0.76,1.76 (inactive),-1.43 (inactive),0.618,-1.55
C=C(C(=O)CC[C@@H](OC(C)=O)c1ccccc1OCCO)C(C)C,0.235,-4.89 (inactive),3.88 (inactive),-1.21 (inactive),-0.965,-0.0791,0.964,-0.353,1.09,1.19 (inactive),-0.29,0.425 (inactive),0.279 (inactive),-1.49 (inactive),0.479 (inactive),-0.258,1.24 (inactive),-0.759 (inactive),-2.43,-0.646
COC(=O)[C@@]1(CCC(=O)OC(C)(C)C)COC(c2ccc(OCCCO)cc2)=N1,-0.328,-0.243 (inactive),0.694 (inactive),-1.14 (inactive),-1.44,-0.109,-1.3,-0.742,-1.03,1.06 (inactive),0.0721,21 (active),3.26 (inactive),0.0081 (inactive),0.613 (inactive),0.21,-0.0972 (inactive),0.562 (inactive),-2.25,0.196
O=C(NO)[C@]1(Cc2ccccc2)N=C(c2ccc(OCCCO)cc2)O[C@@H]1c1ccccc1,-0.229,-1.7 (inactive),3.01 (inactive),-1.91 (inactive),-0.585,-0.0782,-0.427,0.411,-0.351,3.88 (inactive),0.0278,15 (active),0.971 (inactive),-0.479 (inactive),-0.21 (inactive),2.81,0.709 (inactive),0.551 (inactive),2.06,1.86
COc1c(C)cc(-c2cc3c(c(CCc4ccccc4)n2)[Si](C(C)C)(C(C)C)OC3)cc1C,-0.0652,0.236 (inactive),0.12 (inactive),-0.867 (inactive),-0.0683,0.0659,0.367,0.362,0.981,2.56 (inactive),0.112,1.18 (inactive),-0.803 (inactive),-0.428 (inactive),-1.57 (inactive),0.663,0.726 (inactive),0.907 (inactive),-0.11,0.483
